From PubChem
CRE-bla Fsk = modulators of forskolin-stimulated CRE signaling in CHO cells. CHO CRE-bla reporter (cAMP response element driving beta-lactamase), forskolin EC10, beta-lactamase ratio. Potency, µM (series often up to 38.2 µM), for the others: top-dose activity change, negative = inhibition, usual class: activators. hit rate 2.5% among 71,000; active = well fitted activation curve with a large enough effect in the signal ratio, with a control signal flat, not every such curve was filed as active; inconclusive = small, poorly fitted or top-dose-only effect, or effect the other way, or a change in a side signal; the % refers to the signal ratio; note: % of control where 0% means no effect
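Titrated compounds plus EC10 NKH 477 on CHO CRE-bla cells, 3 h, 37 °C. CCF4, 2 h RT. Ratio 460/530 nm → AC50.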
HEK293 cAMP ctrl = parental HEK293 cAMP activation (counter-screen). hit rate 2.5% among 73,000. Potency, µM (doses to about 57.1 µM), without a hit: at the top dose activation, actives largely listed as activators. parental HEK293 CNG cAMP sensor, membrane potential fluorescence; note: % of control where 0% means no effect; nearly all actives have a fitted effect of over 55% in size
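Parental HEK 293 cells stably expressing a cAMP-gated CNG channel were loaded with membrane potential dye containing 100 uM RO 20-1724 for 60 min. Compound added for 30 min; depolarization read as fluorescence intensity at 590 nm.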
TSHR agonist = agonists of human thyroid stimulating hormone receptor. HEK293-CNG-TSHR cells (CNG channel as cAMP sensor), membrane potential dye, cAMP. hit rate 0.48% among 73,000. P16473. Potency, µM (top dose mostly 57.1 µM), inactives show top-dose activation, usual class: activators; active = well fitted activation curve with a large enough effect in the main read-out, with a control signal flat, not every such curve was filed as active; inconclusive = small, poorly fitted or top-dose-only effect, or a change in a side signal; inactive = no such curve, though single readings can be large or run the other way; % of control where 0% means no effect;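 note: the control signal comes from parental cells without the receptor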
Target sequence (P16473 whole entry, looked up): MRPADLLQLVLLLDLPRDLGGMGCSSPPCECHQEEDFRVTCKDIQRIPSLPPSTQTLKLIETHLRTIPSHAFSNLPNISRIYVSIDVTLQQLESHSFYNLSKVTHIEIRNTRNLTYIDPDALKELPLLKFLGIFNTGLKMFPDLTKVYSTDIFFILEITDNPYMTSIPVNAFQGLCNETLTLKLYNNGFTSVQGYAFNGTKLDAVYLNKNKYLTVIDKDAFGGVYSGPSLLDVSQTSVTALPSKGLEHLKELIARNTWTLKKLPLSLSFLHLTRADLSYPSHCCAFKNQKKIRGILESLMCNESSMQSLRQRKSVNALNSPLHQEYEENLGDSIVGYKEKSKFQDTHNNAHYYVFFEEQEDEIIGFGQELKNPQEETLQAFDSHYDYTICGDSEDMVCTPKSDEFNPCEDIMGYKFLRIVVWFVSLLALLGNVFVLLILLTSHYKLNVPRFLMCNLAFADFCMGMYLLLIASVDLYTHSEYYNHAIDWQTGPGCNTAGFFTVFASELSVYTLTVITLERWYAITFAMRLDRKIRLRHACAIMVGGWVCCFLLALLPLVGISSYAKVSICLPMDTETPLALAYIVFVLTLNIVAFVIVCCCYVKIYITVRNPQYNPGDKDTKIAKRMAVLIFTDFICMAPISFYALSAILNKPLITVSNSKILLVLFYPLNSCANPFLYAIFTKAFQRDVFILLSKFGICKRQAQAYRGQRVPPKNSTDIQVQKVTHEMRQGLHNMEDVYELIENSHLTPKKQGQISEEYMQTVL
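cAMP rise detected as CNG-channel membrane depolarization by fluorescent dye (emission 590 nm), 30 min after compound, following 60 min dye loading containing 100 uM RO 20-1724 at room temperature. Cells: TSHR/CNG HEK 293, with parental CNG HEK 293 as control.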
ERK AVP block = blocks ERK signaling stimulated by vasopressin; HEK293-V1b, vasopressin-stimulated pERK AlphaScreen; hit rate 0.99% among 72,000; Potency, µM (highest dose often 57.5 µM), for the others: top-dose activity, negative = inhibition, hits mostly inhibitors; note: % is set by controls: 0 for no effect and ±100 for the full control effect; nearly all actives have a fitted effect of over 55% in size
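HEK293 cells stably expressing V1b receptor, preincubated 30 min at 37 °C with compound, then stimulated 5 min with 25 nM vasopressin. Phospho-ERK by AlphaScreen SureFire after 5 h RT; normalized to DMSO and vasopressin; AC50 by Hill fit.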
Active calls of the source: *; ? = inconclusive; nt = no result shown; [ ] = another dose, or the depositor's remark. Only some compounds are listed: those with a hit (about 6% of all), similar ones and a draw of the others. Unless noted, calls come from the whole dose curve; as a rule, active = well fitted curve in the direction sought with a large enough effect; inconclusive = small, poorly fitted or top-dose-only effect, or another doubt; inactive = no such curve, though single readings can be large; an effect the other way counts as inactive or inconclusive. Potency is the fitted concentration of half-maximal effect.

SMILES	CRE-bla Fsk	HEK293 cAMP ctrl	TSHR agonist	ERK AVP block
c1ccc(N2CCN(Cc3nnnn3C3CCCCC3)CC2)cc1	5%	?	?	-4%
CCCNc1nc2c(c(=O)[nH]c(=O)n2C)n1CCCc1ccccc1	6%	-10%	4%	-22%
CC(C)Sc1nc2c(cnn2-c2ccc(F)cc2)c(=O)[nH]1	3.2µM*	?	?	nt
COc1ccccc1NC(=O)c1ccccc1-c1nc(-c2ccccc2OC)no1	-7%	25µM*	?	-8%
O=C(NC1CCCCC1)C(c1ccco1)N(Cc1ccco1)C(=O)c1ccco1 (centres undefined)	-4%	16µM*	?	-24%
CNc1ccnc(-c2cccc(NS(C)(=O)=O)c2)n1	?	19%	2%	10%
CCOCCCn1c(=N)c(C(=O)Nc2cc(C)on2)cc2c(=O)n3ccccc3nc21	?	6%	-8%	-1%
Cn1c(=O)c2[nH]c(COCc3nc4c([nH]3)c(=O)n(C)c(=O)n4C)nc2n(C)c1=O	11%[7.6 µM]	-9%[11.4 µM]	-1%[11.4 µM]	2%[11.5 µM]
COc1cc(C2SCCCCCCCCCCSC(c3ccc(O)c(OC)c3)SCCCCCCCCCCS2)ccc1O (centres undefined)	5%[7.6 µM]	17%[11.4 µM]	nt	4%[11.5 µM]
COc1ccc(C2=NOC(C(=O)Nc3cc(Br)ccc3O)C2)cc1OC (centres undefined)	16µM*	12%[2.29 µM]	-5%	10µM*
Cc1cc(NC(=O)CSc2nc(C(C)C)nc3c2c(=O)n(C)c(=O)n3C)no1	10µM*	?	?	nt
COC(=O)[C@@]1(Cc2ccccc2)[C@H]2c3cc(C(=O)N4CCCC4)n(Cc4ccc(O)c(OC)c4)c3C[C@H]2CN1C(=O)c1ccccc1	?	1µM*	?	-12%
Cc1cc(C)n2nc(SCc3nc4ccccc4[nH]3)nc2n1	0.79µM*	-9%	1%	nt
C=CC(=O)OCCCC	-7%	-11%	?	10%
CC(C)=CCC(C)(C)C1OCCN1C(=O)Nc1ccccc1 (centres undefined)	-7%	24%	10µM*	16%
c1ccc(-c2nc(-n3ccnc3)nc(-n3ccnc3)n2)cc1	1.3µM*	-3%	12%	16%
Cc1nc2nc(Cc3ccccc3)nn2c(C)c1Cl	10µM*	12%	20%	-8%
Cc1nn(Cc2ccccc2)c(Cl)c1C(=O)OCc1nnc(-c2ccc(Cl)cc2)o1	-6%	25µM*	?	41%
CCOC(=O)c1nn(-c2ccccc2)c(C#N)c1NC(=O)c1nn(CC)cc1Br	1.6µM*	12%	9%	-11%
CCOC(=O)C1CCN(c2nc(-c3ccccc3)nc3c2oc2ccccc23)CC1	?	20%	nt	5%
BrC(Br)C(Br)Br	-6%	-11%	?	-7%
CCC(=O)Nc1sc(C(=O)OC)c(C)c1C(=O)OC	15%	?	?	-16%
N#CC1(O)CCCCC1	-5%	19%	4%	1%
O=S(=O)(c1ccccc1)N1CCC2(CCN(Cc3ccccc3)CC2)CC1	-14%	-2%	-2%	-7%
COc1ccc(CNc2nc(-c3cccnc3)nc3ccccc23)c(OC)c1	3.2µM*	?	?	-20%
SMILES	CRE-bla Fsk	HEK293 cAMP ctrl	TSHR agonist	ERK AVP block
O=C(CSc1nnc(COc2ccc(Cl)cc2)n1Cc1ccco1)c1ccccc1F	-12%	25µM*	?	9%
CCOc1cc2c(C#N)c(N3CCOCC3)nc(N)c2c(N)n1	2.5µM*	-6%	-2%	16µM*
NC(N)=N[C@H](CCC(=O)O)C(=O)O	6%	5%	-33%	-3%
Cc1cc(N2CCOCC2)nc(SCC(=O)c2ccc(Cl)cc2)n1	10µM*	?	?	-22%
CCOC(=O)c1cc2c(ccn2C)n1Cc1ccccc1C	-17%	25µM*	?	-28%
COc1ccc(-c2cc(-c3ccc(OC)cc3)[nH]n2)cc1	?	1%	-1%	3.2µM*
CC(=O)NC1C(=O)N=C(SCC(=O)NC(C)c2ccccc2)NC1=O (centres undefined)	1%	16µM*	?	7%
CCn1c(SCC(=O)Nc2nc3c(s2)CCCC3)nnc1-c1ccccc1	?	?	?	32µM*
O=C(O)c1ccc(Cl)c(S(=O)(=O)Nc2ccccc2F)c1	nt	-1%	-1%	nt
COc1ccccc1CNc1ncnc2ccc(-c3ccc(N(C)C)cc3)cc12	?	-64%	?	?
CCC(C)Sc1nc2c(c(=O)[nH]c(=O)n2C)n1CCc1ccccc1 (centres undefined)	7.9µM*	32µM*	?	?
O=C(c1ccc(F)cc1)c1cn[nH]c1-c1ccccc1O	7%	-14%	-10%	-13%
O=c1[nH]c2c(s1)C(c1ccccc1)C1C3CCC(C3)C1S2 (centres undefined)	10µM*	17%	14%	3%
CO[C@H]1COC(=O)CCC[C@@H](C)[C@H](OC)COC(=O)[C@H]2CCCN2C(=O)C/C=C\[C@@H]1C	nt	4%[11.4 µM]	-9%[11.4 µM]	5%[11.5 µM]
COc1cc2c(cc1OC)C(=O)N(C)CC2	16µM*	10%	4%	-20%
COc1ccccc1NC(=O)c1cc2ccc(O)cc2o/c1=N\O	10µM*	-25%	-14%	32µM*
Cc1ccc(-c2csc(=S)n2CC(=O)OCC(=O)NCc2ccco2)cc1	?	32µM*	?	?
Cc1noc(C)c1C(=O)N1CCC[C@@]2(CCN(Cc3cc(C(F)(F)F)cc(C(F)(F)F)c3)C2)C1	5%	1%	2%	8%
CCc1cc2c(nc1CC)CCN(CC/C(C)=N/OCC[C@@H]1C=C[C@H](OC(C)=O)[C@H](COC(C)=O)O1)C2	nt	6%[11.4 µM]	3%[11.4 µM]	26%[11.5 µM]
COc1ccc(-c2nc3cnc(OC)nc3n(Cc3cccc(OC)c3)c2=O)cc1	2.5µM*	15%	10%	16%
Clc1nc2ccccc2nc1Cl	?	17%	-3%	11%
COc1ccccc1NC(=O)Cn1nc(C(F)(F)F)c2c1CCCC2	4%	20µM*	?	29%
N#Cc1c(-c2ccco2)cc(-c2ccccn2)nc1N	-2%	?	?	3%
O=C(c1ccc(Cl)s1)N1CCN(c2ccccc2)CC1	13µM*	28%	1%	nt
O=C(Nc1ccc(F)cc1)N(Cc1ccco1)Cc1cc2cc3c(cc2[nH]c1=O)OCO3	?	25µM*	?	20µM*
Nc1nc(SCCc2ccccc2)c2[nH]cnc2n1	-1%[7.6 µM]	-7%[11.4 µM]	0%[11.4 µM]	-7%[11.5 µM]
